D1 potentiator = Potentiators of Human D1 Dopamine Receptor: qHTS | D(1A) dopamine receptor (Homo sapiens), P21728 | HEK293 TREx D1 cells, calcium flux, dopamine EC20 potentiation | potentiation, % at 10 µM | 0.036% of 360,000 active | AID 504651, 2011; in the data active = potentiation above about 30%; also: 0% is about no effect
Target sequence (P21728 whole entry, looked up): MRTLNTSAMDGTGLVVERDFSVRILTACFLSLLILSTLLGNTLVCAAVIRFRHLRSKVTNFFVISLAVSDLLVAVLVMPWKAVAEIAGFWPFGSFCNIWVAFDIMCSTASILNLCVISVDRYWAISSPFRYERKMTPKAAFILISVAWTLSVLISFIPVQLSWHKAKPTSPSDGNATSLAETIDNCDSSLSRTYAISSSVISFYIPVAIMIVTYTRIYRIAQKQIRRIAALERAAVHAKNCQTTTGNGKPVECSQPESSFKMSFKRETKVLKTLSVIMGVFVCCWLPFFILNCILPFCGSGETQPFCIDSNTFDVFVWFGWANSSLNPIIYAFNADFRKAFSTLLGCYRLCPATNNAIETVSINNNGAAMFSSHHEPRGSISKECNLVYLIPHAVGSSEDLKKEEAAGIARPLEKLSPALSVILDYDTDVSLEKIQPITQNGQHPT
D1 ag = Allosteric Agonists of the Human D1 Dopamine Receptor: qHTS; HEK293 T-REx D1 cells, calcium flux, agonist mode; activation, % at 2 µM; 1% of 360,000 active; D(1A) dopamine receptor (Homo sapiens), P21728; in the data active = activation above about 30%; also: 0% is about no effect
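Inducible HEK293 T-REx D1 cells, force-coupled to calcium signalling, were plated at 4000 cells/well with tetracycline and held overnight at 30 C. After no-wash calcium dye loading, compound-evoked calcium rise over 180 s flagged agonists.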
D3 ag = qHTS of D3 Dopamine Receptor Agonist: qHTS; D3R DiscoveRx beta-arrestin cells, luminescence, 90 min; 0.58% of 410,000 active; D(3) dopamine receptor (Homo sapiens), P35462; max activation, %; AID 652048, 2013; in the data active = max activation above about 30%; also: 0% is about no effect
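Agonist mode: compounds and dopamine controls were applied to plated cells for 90 min at 37 degrees C after an overnight attachment at 1500 cells/well. Luminescent read-out followed 30 - 60 minutes at room temperature with DiscoveRx detection reagent.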
D3 antag = qHTS of D3 Dopamine Receptor Antagonist: qHTS | 2.5% of 360,000 active | D(3) dopamine receptor (Homo sapiens), P35462 | max response, negative = inhibition, % | D3R cells, DiscoveRx beta-arrestin luminescence, antagonist mode; stronger effect = lower value; in the data active = max response below about -50%; inconclusive = no clear call, values can overlap the other calls; also: % is scaled to controls: 0 for no effect and ±100 for the full control effect
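Cells expressing the human receptor were seeded at 1500 cells/well, incubated overnight at 37 degrees C in 5% CO2, then exposed to library compounds with dopamine controls for 90 minutes at 37 degrees C before luminescent detection.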
D1 antag = Antagonist of Human D 1 Dopamine Receptor: qHTS; 3.2% of 360,000 active; HEK293 TREx D1 cells, calcium flux, dopamine EC80; stronger effect = lower value; D(1A) dopamine receptor (Homo sapiens), P21728; activity change, negative = inhibition, % at 10 µM; in the data active = activity change below about -30%; also: % is scaled to controls: 0 for no effect and ±100 for the full control effect
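Allosteric or orthosteric antagonism assessed as attenuation of the calcium response to EC80 dopamine, added 180 s after compound, in induced HEK293 Trex D1 cells loaded with no-wash calcium dye.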
* hit, by the source's call; ? = inconclusive; nt = no result given. Shown are actives, neighbours in structure and some others; about 6% of the full set was active somewhere.

SMILES | D1 potentiator | D1 ag | D3 ag | D3 antag | D1 antag
CCCn1c(NC(=O)C2CCN(C(=O)c3ccccc3C)CC2)nc2ccccc21 | -5 | 1 | -1 | -16 | 0
O=C(NCCCN1CCN(c2ccccc2)CC1)Nc1ccccc1C(F)(F)F | -9 | -1 | 30* | ? | -28
COc1ccc(N(Cc2cc3cccc(C)c3[nH]c2=O)C(=O)c2cccc(Cl)c2)cc1 | 1 | 1 | 3 | nt | 0
CCCNC(=S)Nc1ccc(Oc2ccccc2)cc1 | -3 | 5 | 9 | -18 | -30
CNCCOc1ccccc1OC(C)C | -5 | 1 | -17 | -79* | -13
C/C(=N\NC(=O)C1CCCN(S(=O)(=O)c2ccccc2)C1)c1ccccn1 (centres undefined) | -4 | 0 | -10 | -90* | -2
O=C(CNC(=O)c1cccc2ccccc12)OC(C(=O)Nc1cc(C(F)(F)F)ccc1Cl)c1ccccc1 (centres undefined) | 5 | -1 | nt | nt | 13
CC1=C(c2ccc(C(C)C)cc2)S(=O)(=O)N=C1N1CCC(C(=O)NCCc2ccco2)CC1 | -6 | 9 | 6 | nt | -12
COc1ccc(Br)cc1CNC(=O)c1nn(-c2ccc(C)cc2)c(=O)c2c1c1ccccc1n2C | -2 | 1 | -19 | nt | -13
Cn1cc(S(=O)(=O)c2ccc(Cl)cc2)c(=O)c2cc(F)c(N3CCCC3)cc21 | 1 | -2 | -5 | nt | 11
COc1cc(CN2CCN(S(=O)(=O)c3ccccc3)CC2)cc(OC)c1O | -6 | 1 | 0 | nt | -61*
Cc1ccc(-n2[nH]c(C)c(/C=N/c3ccccn3)c2=O)cc1 | 5 | -1 | 3 | 15 | -8
CCC(Cn1nnc2ccccc2c1=O)NC(=O)Nc1cc(Cl)ccc1OC (centres undefined) | -1 | 3 | -21 | nt | -5
O=C1/C(=C/c2ccccc2)CN(C(=O)CCN2CCOCC2)C/C1=C\c1ccccc1 | nt | nt | -19 | -77* | nt
CC(=O)N1c2ccc(S(=O)(=O)N3CCC(C(=O)N4CCN(c5cc(Cl)ccc5C)CC4)CC3)cc2CC1C (centres undefined) | -2 | 8 | 15 | 39 | -33*
O=C1CCCCC(=O)[C@H](O)C[C@H](COCc2ccccc2)O1 | nt | nt | 91* | 0 | nt
Cc1ccc(NC(=O)c2nc[nH]c2C(=O)NCCCCCCNC(=O)c2[nH]cnc2C(=O)Nc2ccc(C)cc2)cc1 | nt | nt | 1 | -3 | nt
CCOc1ccc(OCCN2CCCCC2)cc1 | -9 | 3 | -8 | -18 | 10
CCOc1cc(C(=O)NN=C2CCCC2)cc(OCC)c1OCC | -6 | 1 | -12 | -51* | -3
O=C(N/N=C/C=C\c1ccccc1[N+](=O)[O-])c1cccs1 | -3 | 2 | -16 | -64* | 1
COc1ccc(NC(=O)CCCNC(=O)Cn2cnc3sc(C)c(C)c3c2=O)cc1OC | -3 | 2 | 31* | -1 | 8
Cc1cc(C)c(S(=O)(=O)/N=C2/C=C(Sc3ncn[nH]3)C(=O)c3ccccc32)cc1C | 1 | 0 | -9 | -69* | 16
S=C(S)OC1CC2CC1C1CCCC21 (centres undefined) | nt | nt | 11 | -80* | nt
Nc1nc2ccc(N3CCOCC3)cc2s1 | -3 | 1 | -9 | -76* | -34*
Cc1ccccc1CN1CCc2c(OCC(=O)N3CCCCC3)cccc2C1=O | -2 | 3 | 9 | 0 | -41*
SMILES | D1 potentiator | D1 ag | D3 ag | D3 antag | D1 antag
CCCCOc1cccc(C(=O)N(Cc2sccc2C)C2CCS(=O)(=O)C2)c1 (centres undefined) | 0 | 3 | 2 | nt | 11
COc1ccc(NC(=O)c2oc3ccccc3c2NC(=O)COc2ccc(F)cc2)c(OC)c1 | 0 | 3 | -2 | nt | 5
CC(C)C[C@H]1CNC(=S)N1C[C@H]1CCCN1C[C@H](Cc1ccccc1)N1C[C@H](Cc2ccc(O)cc2)N(CC2CCCCC2)C1=S | nt | nt | 13 | 21 | nt
O=C(Nc1ccccc1F)c1cccc(C(=O)Nc2ccccc2F)c1 | 1 | 2 | 22 | -4 | -4
O=C(N/N=C/c1ccc(-c2ccccc2[N+](=O)[O-])o1)c1cccnc1 | -3 | 1 | -2 | -59* | 5
CCSC1=N/C(=C\c2ccccc2)C(=O)N1c1ccc(OC)cc1 | -4 | 4 | 5 | -25 | -2
CCc1sc(Nc2ccc(C)cc2Br)nc1-c1cc2cccc(OC)c2oc1=O | -2 | 0 | 4 | nt | 7
Cn1c(=O)cc(OCC(=O)NCCCN2CCN(c3ccccc3F)CC2)c2ccccc21 | -8 | 0 | 21 | ? | -13
CC(=O)N1c2ccc(S(=O)(=O)N3CCC(C(=O)N4CC(C)CC(C)C4)CC3)cc2CC1C (centres undefined) | -2 | 0 | 7 | -1 | 5
c1ccc(CNc2c(-c3cccc(SC4CCCCC4)c3)nc3ccccn23)cc1 | nt | nt | 43* | 90 | nt
C=CCOC(=O)C1=C(C)NC(SCC(=O)Nc2nccs2)=C(C#N)C1c1ccc(Cl)cc1 (centres undefined) | -14 | 1 | -2 | 15 | -70*
CCOc1cccc(CNC(=O)c2ccc(N3CCCC3)c(NC(=O)NCc3ccc(F)cc3)c2)c1 | -1 | 3 | 7 | nt | -35*
O=C(N/N=C/C(Br)=C/c1ccccc1)C1CC1 | -6 | 2 | 12 | 4 | -41*
CCOC(=O)c1c(S(=O)(=O)N2CCC(C(=O)Nc3ncccc3C)CC2)c(C)n(C)c1C | -2 | 2 | 8 | nt | -3
Cc1ccc(CNc2nccn(-c3cc(C)cc(C)c3)c2=O)cc1 | -3 | 4 | -18 | nt | -10
Cc1ccc(OCCOCCN2CCN(C)CC2)c([N+](=O)[O-])c1 | -4 | 1 | -3 | -16 | -22
Cc1ccc(Cn2c(CNC(=O)Cc3cccc([N+](=O)[O-])c3)nc3cccnc32)cc1 | -2 | 4 | 0 | nt | 3
CC1([N+](=O)[O-])COC2(CCCCC2)OC1 | nt | nt | 83* | -50* | nt
COc1ccc(C(CNC(=O)c2cccc(NS(=O)(=O)c3ccc(C)c(F)c3)c2)N(C)C)cc1 (centres undefined) | -7 | 11 | -23 | -59* | -13
Cc1c(C(=O)NC2CCN(Cc3ccccc3)C2)oc2ccc(Br)cc12 (centres undefined) | -7 | 4 | -20 | -59* | 14

Compound activity: PubChem, National Center for Advancing Translational Sciences (NCATS)
